The text below walks through data of PubChem BioAssay AID651784 (National Center for Advancing Translational Sciences (NCATS), 2012).

Records with an inconclusive call do not appear. Activity calls are given as the source filed them. Calls follow the shape of the dose curve; as a rule, active = well fitted inhibition curve with a large enough effect; inconclusive = small, poorly fitted or top-dose-only effect; inactive = no such curve, though single readings can be large or run the other way.
Potency is read from the fitted curve at half-maximal effect.

The nature of this assay: Acumen qHTS Assay for Inhibitors of the mTORC1 Signaling Pathway in MEF (Tsc2-/-, p53-/-) Cells: Hit Validation.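 Also: phospho-rpS6 Ser235/236 immunofluorescence normalized to propidium iodide cell count; nearly all actives have a fitted effect of over 65% in size.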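 As to activity change, negative = inhibition: cells exposed to compound for 24 hours; plate controls were DMSO for no effect and 7.5 nM rapamycin control for full effect.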 The settings on record: Acumen imaging; activity change, negative = inhibition: at 37.3 µM (top of the series). Background: In qHTS, concentration-response curves come from the screen itself.
As for `Cc1ccc2nc(-c3cccc(NC(=O)c4cccc5ccccc45)c3)oc2c1`, the activity change, negative = inhibition is -72.4%.

As to `CC(C)N(C(=O)CSc1nc2ccc(Cl)cc2[nH]1)c1ccccc1`, the activity change, negative = inhibition is -16%.

In the case of `CC(C)CCNC(=O)c1cccc(Nc2nc3ccccc3n3nnnc23)c1`, the activity change, negative = inhibition was -88.5%.

In the case of `CCOc1ccc(C(=O)Nc2ccc3nc4c(c(Nc5ccccc5OC)c3c2)CCCC4)cc1`, the activity change, negative = inhibition is -66.6%.

For the molecule `CCCCOC(=O)c1ccc(NC(=O)c2ccc3c(c2)CCN3S(=O)(=O)c2ccccc2)cc1`, the activity change, negative = inhibition was -14.2%.

On to `CCS(=O)(=O)c1ncc(Cl)c(C(=O)Nc2ccc(S(=O)(=O)N(C)c3ccccc3)cc2)n1`, for which the Potency is 1.47 µM (active). As for `COc1ccc(CCNC(=O)CCCn2nc(C)c3sc4ccccc4c3c2=O)cc1OC`, the activity change, negative = inhibition was -12%. As to `CCc1nn(CC(=O)NCc2ccccc2)c(=O)c2cccn12`, the activity change, negative = inhibition stood at 5.81%.

`Cc1ccc(S(=O)(=O)c2nc(-c3ccco3)oc2SC(C)c2ccccc2)cc1` (configuration not stated): the activity change, negative = inhibition was -7.74%. As for `CCC(C(=O)N1CCN(c2cccc(C)c2C)CC1)n1nc(C)c2sc3ccccc3c2c1=O` (configuration not stated), the activity change, negative = inhibition was -0.603%. Still for that read-out and setting: with `Cc1nn(CC(=O)N2CCN(c3ccccc3F)CC2)c(=O)c2cccn12` the figure was 2.89%; with `Cn1nnnc1SCCCNCc1ccccc1OCc1ccc(Cl)cc1`, -60%. The same measure, in the same setting: with `COc1ccc(OC)c(NC(=O)c2nnn(CC(=O)Nc3ccc(C(C)C)cc3)c2N)c1` the figure was -27.6%; with `Cc1ccccc1NC(=O)Cn1cc(C(=O)c2cccs2)c2ccccc21`, 1.72%. Take `COc1ccc(CCNC(=O)c2ccc3c(c2)N(Cc2ccccc2)CCS3)cc1OC`: the Potency is 5.21 µM (active). Same read-out and setting: with `Cc1ccc(C)c(CN2C(=O)C(=O)c3ccccc32)c1` the figure was 1.47 µM (active).

For the molecule `CCCSc1oc(-c2ccco2)nc1S(=O)(=O)c1ccc(Br)cc1`, the activity change, negative = inhibition was determined as 4.39%. On the same count and under the same terms, with `CCOc1ccc(NC(=O)CN2C(=O)C(c3ccc(Cl)cc3)=NC2(C)C)cc1` the figure was 17.5%; with `Cc1ccc(C)c(N2CCN(CCCNC(=O)Nc3ccc(Cl)cc3)CC2)c1`, -77%.

`CCN1CCN(C(=O)Cn2ncc3c4ccccc4n(Cc4c(C)cc(C)cc4C)c3c2=O)CC1`: the activity change, negative = inhibition is -17.5%. Same read-out and setting: with `Cc1cccc(CSCCNC(=O)CN(c2ccccc2)S(=O)(=O)N(C)C)c1` the figure was 3.74%; with `COc1ccc(N2CC(c3nc(-c4cc(OC)c(OC)c(OC)c4)no3)CC2=O)cc1Cl` (configuration not stated), 5.08%.

In the case of `Cc1c(Cl)cccc1-c1ccc(C(=O)Nc2ccc3oc(-c4cccnc4)nc3c2)o1`, the activity change, negative = inhibition is -39.9%. For the molecule `O=C(CCCn1c(=O)c2ccccc2n(Cc2cccc(Cl)c2)c1=O)NCCc1ccc(Cl)cc1`, the activity change, negative = inhibition was -4.01%. On to `Cc1ccc(NC(=O)CCNS(=O)(=O)c2cccc3nonc23)cc1Cl`, for which the activity change, negative = inhibition turned out to be 5.73%. In the case of `O=C(CC1(O)C(=O)N(CCc2ccccc2)c2ccc(Br)cc21)c1ccccc1O` (configuration not stated), the Potency was 6.56 µM (active). Still for that read-out and setting: with `Cc1ccc(C(=O)CC2(O)C(=O)N(Cc3ccccc3)c3ccc(Br)cc32)cc1` (configuration not stated) the figure was 11.7 µM (active). For `COc1ccc(-c2nc3cc(NC(=O)Cc4ccc(Cl)cc4)ccc3o2)cc1OC`, the activity change, negative = inhibition was -60.1%. In the case of `Cc1nc2scc(C)n2c(=O)c1S(=O)(=O)Nc1ccc(N2CCOCC2)c(Cl)c1`, the Potency is 1.47 µM (active).

With `Cc1ccc(CN2C(=O)C(=O)c3cc(Br)cc(C)c32)cc1`, the Potency is 9.27 µM (active). On to `CC(C)c1nnc(NC(=O)c2nc(S(=O)(=O)Cc3ccccc3)ncc2Cl)s1`, for which the activity change, negative = inhibition is -86.2%. On the same count and under the same terms, with `COc1cc(Br)ccc1C1C(C(=O)Nc2ccc(C)cc2C)=C(C)Nc2nnnn21` (configuration not stated) the figure was -23.7%.

Turning to `CCOC(=O)Cc1ccc(NC(=O)n2ncc3cc(Cl)ccc32)cc1`, the Potency is 8.26 µM (active). The same measure, in the same setting: with `Cc1ccc2c(c1)C(=O)C(=O)N2Cc1ccc(OC(C)C)cc1` the figure was 0.0736 µM (active).

Take `CCCCN(CC)CCNC(=O)C1CCN(c2nnc(C)c3c(C)n(-c4ccc(C)cc4)nc23)CC1`: the activity change, negative = inhibition was -14.5%. `CCCN(CCC)CCCNC(=O)C1CCN(c2nc3ccc(CC)cc3s2)CC1`: the Potency is 11.7 µM (active).

`Cn1ccc2c(OCC(=O)Nc3ccc(OC(F)(F)F)cc3)cccc2c1=O`: the Potency is 16.5 µM (active).
